NR3A LBD binder: modulators (binders) of human NR3A ligand-binding domain; NR3A LBD differential scanning fluorimetry, Tm shift; 0% = protein alone, 100% = glycine-bound protein; Tm shift relative to glycine control, % at 25 µM; hit rate 2.5% among 340,000; AID 1259313;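 active = melting temperature shift of at least 10% of the positive control shift, at one fixed dose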
FAS TE block: FAS thioesterase (human) inhibition; inhibition, % at 15 µM; hit rate 0.67% among 360,000; P49327; recombinant FAS-TE, OMFH fluorogenic substrate, fluorescence endpoint;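 active = compounds whose normalised, plate-corrected inhibition of enzyme fluorescence in the single-dose primary screen is 50% or more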;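 note: 0% = DMSO with enzyme and 100% = substrate without enzyme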
sPLA2-III inh: Blocks human group III sPLA2 activity | Q9NZ20 | QFRET BODIPY PC-A2 liposome hydrolysis, fluorescence | inhibition, % at 12.2 µM | hit rate 0.56% among 370,000;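 active = inhibition above mean plus 3 SD of compounds lying within the high and low control bounds, cut at about 19% in these data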;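 note: 0% = median of test compound wells and 100% = no enzyme DMSO wells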
ADAM10 inh: inhibitors of human ADAM10; inhibition, % at 7 µM; AID 720582; hit rate 0.62% among 370,000; O14672; recombinant ADAM10, EDANS/DABCYL FRET peptide cleavage, 3 h;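 active = inhibition above a per-campaign cutoff equal to the mean of compounds falling between control-based bounds plus 3 SD, cut at about 20% in these data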;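 note: 0% = DMSO wells while the 100% control is not disclosed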
ADAM17 inh: ADAM17 inhibition, QFRET primary screen. P78536. hit rate 0.83% among 370,000. recombinant ADAM17, EDANS/DABCYL FRET peptide cleavage. inhibition, % at 6.95 µM. AID 720648;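 active = inhibition above the mean of compounds lying between control limits plus 3 SD, set per campaign, cut at about 8.5% in these data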;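 note: 0% = DMSO-only wells as the low control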
Target sequence (P78536 215-824 limits assumed): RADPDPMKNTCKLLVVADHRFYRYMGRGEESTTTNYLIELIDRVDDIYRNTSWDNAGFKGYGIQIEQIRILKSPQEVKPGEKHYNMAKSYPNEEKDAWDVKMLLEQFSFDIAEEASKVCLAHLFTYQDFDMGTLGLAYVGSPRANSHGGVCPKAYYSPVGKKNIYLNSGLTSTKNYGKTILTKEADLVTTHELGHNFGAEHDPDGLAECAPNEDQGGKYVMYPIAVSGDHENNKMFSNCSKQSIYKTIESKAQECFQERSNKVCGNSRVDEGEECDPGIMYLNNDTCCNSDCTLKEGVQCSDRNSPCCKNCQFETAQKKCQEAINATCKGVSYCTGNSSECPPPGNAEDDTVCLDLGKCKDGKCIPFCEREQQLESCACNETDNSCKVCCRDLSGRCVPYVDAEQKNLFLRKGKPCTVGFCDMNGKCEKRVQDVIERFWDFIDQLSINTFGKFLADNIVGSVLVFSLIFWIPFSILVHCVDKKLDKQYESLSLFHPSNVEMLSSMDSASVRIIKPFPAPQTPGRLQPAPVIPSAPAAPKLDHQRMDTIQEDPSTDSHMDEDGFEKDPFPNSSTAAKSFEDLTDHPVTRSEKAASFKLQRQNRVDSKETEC
sPLA2 confirm: human GIII-sPLA2 inhibition, confirmation; hit rate 34% among 2,000; shares compounds with sPLA2-III inh; inhibition, % at 12.2 µM; recombinant hGIII-sPLA2, BODIPY PC-A2 QFRET fluorescence;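 active = mean inhibition across triplicates above the hit cutoff set in the earlier primary screen, cut at about 19% in these data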;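 note: 0% = enzyme with DMSO and 100% = DMSO wells lacking enzyme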
535nm interf: 535nm fluorescence interference, HGIII-sPLA2 counter-screen; AID 743282; BODIPY FL product fluorescence interference, QFRET; shares compounds with sPLA2-III inh; hit rate 8.5% among 2,000; inhibition, % at 12.2 µM;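 active = average inhibition above the solvent-only control mean plus 3 SD, cut at about 6% in these data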;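 note: 0% = DMSO with substrate plus product and 100% = DMSO with substrate alone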
BODIPY interf DR: counter-screen for HGIII-sPLA2 inhibitors: 535nm fluorescence interference, dose response. shares compounds with sPLA2-III inh. BODIPY FL product fluorescence interference, cell-free. IC50, µM. 240 tested, under 10 active. AID 743455;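 active = IC50 at or below 10 µM; inactive = IC50 above 10 µM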
* hit, by the source's call; nt = no result shown; ! = a repeat was not active. Rows were chosen to be rich in hits. Some 4.3% of all compounds tested hit in one or more screens of this group.

SMILES | NR3A LBD binder | FAS TE block | sPLA2-III inh | ADAM10 inh | ADAM17 inh | sPLA2 confirm | 535nm interf | others
Cc1cccc(N2C(=O)CCC2=O)n1 | -7.0 | -7.1 | 20.5* | -2.5 | -7.7 | 4.6 | -5.2
COC(=O)[C@]12C[C@H](CC(=O)N3CCN(C(=O)C4CC4)CC3)C(=O)N(Cc3cccc4ccccc34)C1=C[C@H](C1CCCC1)O[C@@H]2C | nt | nt | -5.2 | 3.2 | -1.3 | nt | nt
COc1ccc2c(c1)N=C(c1[nH]c3ccccc3c1CCN1C(=O)c3ccccc3C1=O)[C@]2(O)CCN1C(=O)c2ccccc2C1=O | nt | nt | -2.2 | -5.1 | -2.2 | nt | nt
CCC(=O)c1ccc(OCC(=O)OCC(=O)Nc2ccc(C)c(S(=O)(=O)N3CCCCC3)c2)cc1 | -4.0 | 1.3 | -11.8 | -2.3 | 1.4 | nt | nt
O=c1[nH]c2ccccc2n2c(C(F)(F)F)nnc12 | 0.6 | -7.2 | 19.6* | -43.1 | -11.7 | 2.5 | -8.0
O=C(N/N=C/c1cccc(O)c1)NC1CCCCC1 | -2.1 | -3.9 | -18.5 | -1.0 | -0.3 | nt | nt
NC(N)=N/N=C(\N=Nc1ccccc1)c1ccc(Cl)cc1 | -0.1 | -48.0 | 27.0* | 3.7 | 8.1 | 34.5* | 2.1 | BODIPY interf DR=>122
COC(=O)[C@]12C[C@H](CC(=O)NCc3cccc(C(F)(F)F)c3)C(=O)N(Cc3ccc(Cl)cc3Cl)C1=C[C@H](COCc1ccccc1)O[C@@H]2C | nt | nt | -11.7 | -1.6 | -1.9 | nt | nt
CC(C)(C)c1ccc(CNc2nc(-c3ccccn3)nnc2-c2ccccc2)cc1 | nt | nt | 39.5* | 1.2 | -1.7 | 8.5 | -36.0
CCN(CC)C(=O)CNC(=S)N(CCCN1CCOCC1)Cc1cccs1 | -1.3 | -8.8 | 19.8* | 1.0 | 1.8 | 3.0 | -11.4
CSC1=N/C(=C/c2cccnc2)C(=O)N1Cc1ccc(Cl)cc1 | -2.8 | 4.8 | 32.5* | -39.7 | -14.3 | 3.4 | -14.1
COc1ccccc1NC(=S)NNC(=O)c1cc(C)nn1C | 1.5 | -5.1 | 19.3* | 12.9 | 6.5 | 21.6* | -4.5
CC1=NN(c2ccccc2)C(=O)/C1=C/C=C/c1ccc(N(C)C)cc1 | -17.6 | -1.2 | 22.9* | -4.1 | 4.6 | 43.6* | 9.7*
Cc1cccc(NC(=S)NNC(=O)c2ccc3c(c2)OCO3)c1 | -5.6 | -6.7 | 22.9* | 3.5 | 1.4 | 42.9* | -0.3 | BODIPY interf DR=>122
CC1(NC(=S)NCCO)CCS(=O)(=O)C1 (configuration not stated) | -1.7 | -7.4 | 20.1* | -4.2 | -3.8 | 0.5 | -7.5
O=C(OC12CCCN(C1)/C(=C/c1ccc(Cl)cc1)C2)c1ccccc1 (configuration not stated) | nt | nt | -10.5 | 9.1 | 5.9 | nt | nt
CC(=O)N1CCN(c2ccc(N3CCN(C(C)=O)[C@H](C)C3)c(C)c2)[C@H](C)C1 | nt | nt | 8.6 | -6.3 | 4.4 | nt | nt
CC(C)N1CCCCC(NC(=O)c2c(F)cccc2F)C1=O (configuration not stated) | nt | nt | 5.0 | -1.7 | 0.3 | nt | nt
O=C(Nc1nc(-c2ccccn2)cs1)c1ccco1 | 0.2 | 0.7 | 19.9* | -25.3 | -10.6 | 2.2 | -1.0
CCC[C@H]1[C@@H](OC(=O)NCCc2c[nH]c3ccccc23)CC[C@@]23CCCN2C(=O)CCC[C@@H]13 | nt | nt | -89.1 | 1.1 | 0.6 | nt | nt
CC(=O)c1ccc2c(c1)C1C=CCC1C(c1cc3c(cc1Br)OCO3)N2 (configuration not stated) | -7.3 | 22.2 | -0.3 | -9.0 | -1.6 | nt | nt
CC(C)(C)C(=O)NC(=S)Nc1sc2c(c1C#N)CCCCC2 | -4.6 | -3.8 | 21.6* | -8.5 | -2.2 | 17.1 | 3.7
COc1cc(S(=O)(=O)n2c(C)nc3ccccc32)ccc1F | -0.8 | -8.6 | 20.3* | -8.1 | -2.3 | 5.6 | -5.2
O=C(Nc1ccc(NC(=O)c2ccccc2Cl)c(Cl)c1)c1ccccn1 | nt | nt | -5.9 | 7.0 | -24.2 | nt | nt
C/C(=N/NC(=O)c1ccco1)c1ccc(NC(=O)c2ccc(F)cc2)cc1 | -20.5 | -12.7 | 23.4* | -9.3 | -5.2 | 9.8 | -7.7
SMILES | NR3A LBD binder | FAS TE block | sPLA2-III inh | ADAM10 inh | ADAM17 inh | sPLA2 confirm | 535nm interf | others
C=CCN1C(=O)[C@H](CC(=O)NCc2ccc(OC)c(OC)c2)[C@@]2(C(=O)OCC)CCCC=C12 | nt | nt | 0.3 | -3.6 | -9.1 | nt | nt
O=C(NCCN1CCOCC1)c1cc(Sc2ccc(F)cc2F)nc2ccccc12 | -8.9 | -3.4 | 8.2 | -12.9 | -6.7 | nt | nt
Cc1c(O)c2c(=O)n(-c3ccccc3)c(-c3ccccc3)cc2oc1=O | -0.7 | 6.6 | 20.1* | -3.4 | -0.5 | 7.4 | -4.9
CCN(CC)C(=O)CC[C@H]1CC[C@]2(CCCN(C(=O)c3ccccc3)C2)O1 | nt | nt | 17.9 | -13.7 | -7.0 | nt | nt
COc1cccc(N=Nc2c(=O)[nH]n3c(C)cc(C)nc23)c1 | -3.7 | -7.7 | 22.5* | 4.7 | 6.8 | -5.2 | 0.5
COc1ccc2oc(C(=O)Nc3nc(-c4ccccn4)cs3)c(C)c2c1 | 9.1 | 7.6 | 21.7* | -150.6 | -53.9 | 25.3* | -1.4
O=C(CN1c2ccccc2Sc2ccccc21)NNC(=S)Nc1ccc(Cl)cc1 | 33.0* | 26.9 | 27.9* | 15.3 | 7.4 | 6.7 | 18.0*
Cn1c(SCCc2ccccc2)nnc1-c1ccco1 | nt | nt | 8.5 | -15.5 | -5.1 | nt | nt
CCNC(=S)NNC(=O)c1c(Cl)c(C)nn1C | -1.0 | -6.9 | 20.9* | -4.1 | -4.9 | 8.7 | -3.5
C[C@@H]1CN([C@@H](C)CO)C(=O)CCCn2cc(nn2)CO[C@H]1CN(C)C(=O)Nc1ccc2c(c1)OCCO2 | nt | nt | -3.4 | -3.9 | -2.2 | nt | nt
Nn1c(SCC(=O)Nc2cccc3ccccc23)nnc1-c1cc(-c2ccc(Cl)cc2)n[nH]1 | nt | nt | -3.5 | 3.4 | -1.0 | nt | nt
O=C(CCl)NC1CCCCN(Cc2ccc(OC(F)(F)F)cc2)C1=O (configuration not stated) | nt | nt | -2.7 | -4.9 | -2.7 | nt | nt
CC1=CC2(C(Cc3ccccc3)N(CC3CC3)C(=NC(=O)c3ccccc3)N2C(=O)OCc2ccccc2)n2c(=O)n(-c3ccccc3)c(=O)n2C1 (configuration not stated) | nt | nt | 11.2 | 9.9 | 8.1 | nt | nt
C=CCN1[C@H](C#N)[C@@H](c2ccc(Br)cc2)[C@H]1CO | nt | nt | 1.0 | -1.2 | -0.2 | nt | nt
FC(F)(F)C1=Nc2cccc3cccc(c23)N1 | 9.1 | 1.3 | 28.3* | -4.0 | -2.0 | 32.1* | 12.3*
CCCCCC(=O)NC(=S)Nc1ccc(Cl)cn1 | 1.0 | 10.4 | 13.3 | 15.3 | 7.0 | nt | nt
NC(=O)C(=O)N/N=C/c1c[nH]c2ccc(Br)cc12 | -5.9 | -5.4 | -2.5 | 2.5 | 2.7 | nt | nt
CN1CCCCC(NC(=O)c2cccs2)C1=O (configuration not stated) | nt | nt | 3.6 | -6.5 | -1.5 | nt | nt
CN1CCN(CC(O)COc2ccc(C(=O)O)cc2)CC1 (configuration not stated) | -2.4 | -6.3 | 19.3* | -5.5 | -2.3 | 6.1 | -5.8
COc1ccc(CCC(=O)Nc2ccc(S(=O)(=O)N3CCOCC3)cc2)cc1OC | nt | -6.5 | 2.5 | -4.9 | -1.5 | nt | nt
Cc1ccc(NC(=O)c2cc(NC(=O)c3ccccc3C(=O)O)ccc2N2CCCCC2)cc1 | -2.7 | 10.1 | 0.4 | -5.3 | -0.5 | nt | nt

High-throughput results as filed in PubChem.
